Measured values from PubChem BioAssay (NCI).
Compounds without any hit were thinned out: in the full panel of roughly 79,000, 15% have a hit. Rule as the data show it: active = growth inhibition above about 70%; inactive = the rest. Where a SMILES comes first, the peptide text is derived from it. Bridges are numbered along the chain shown (N, C = ends).

Tests used:
[1] = NCI Yeast Anticancer Drug Screen. Data for the rad50 strain (AID 155);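 also: 0% = growth of vehicle-only cultures of the same strain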; conditions: S. cerevisiae rad50 strain growth inhibition; at 50.0 µM; active compounds read high
Summary of the method: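 Compounds were tested on a yeast strain with an engineered DNA damage repair alteration; the reported value is growth inhibition normalised to vehicle treatment.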

[2] = NCI Yeast Anticancer Drug Screen. Data for the mec2-1 strain (AID 157); conditions: S. cerevisiae mec2-1 strain, at 50.0 µM, active compounds read high
Summary of the method: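 Mutant yeast (mec2-1) grown with compound; growth inhibition relative to vehicle control reported.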

[3] = NCI Yeast Anticancer Drug Screen. Data for the sgs1 mgt1 strain (AID 161);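 also: 0% = growth of cultures given vehicle only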; conditions: S. cerevisiae sgs1 mgt1 strain, at 50.0 µM, active compounds read high
Summary of the method: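 Percent growth inhibition was derived by comparing compound-exposed mutant yeast with vehicle-exposed cultures. The strain carries alterations in DNA damage repair.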

[4] = NCI Yeast Anticancer Drug Screen. Data for the cln2 rad14 strain (AID 165);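 also: 0% = growth equal to vehicle treated cultures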; conditions: S. cerevisiae cln2 rad14 strain, at 50.0 µM, active compounds read high
Summary of the method: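 Readout is yeast growth inhibition versus vehicle-treated controls, using a strain with cln2 and rad14 alterations exposed to compound.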

[5] = NCI Yeast Anticancer Drug Screen. Data for the bub3 strain (AID 167); conditions: S. cerevisiae bub3 mutant strain, at 50.0 µM, active compounds read high
Summary of the method: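 Growth of a checkpoint-deficient yeast mutant is measured after compound exposure. Values represent inhibition relative to vehicle.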

[6] = NCI Yeast Anticancer Drug Screen. Data for the mlh1 rad18 strain (AID 175); conditions: S. cerevisiae mlh1 rad18 strain growth inhibition; at 50.0 µM; active compounds read high
Summary of the method: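 Genetically defined yeast (DNA repair-deficient) exposed to compounds; growth inhibition determined relative to vehicle.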

Measured: growth inhibition

O=C1COC(=O)N1
inactive: [1] -6.85% | [2] -22.4% | [3] -3.45% | [4] -3.35% | [5] 0.2% | [6] 8.25%

NC(=O)c1ccccc1C(N)=O
inactive: [1] 13.4% | [2] -10.6% | [3] 8.95% | [4] 30.7% | [5] -11.8% | [6] -31.9%

O=c1oc2ccccc2c(O)c1C(c1ccc2c(c1)OCO2)N1CCCC1 (stereo not drawn)
inactive: [1] 7.4% | [2] 36.7% | [3] 19.9% | [4] 15.3% | [5] 8.35% | [6] 22.9%

CCc1c(CBr)c(=O)[nH]c2ccccc12
inactive: [1] 8.7% | [2] -8.1% | [3] -10.8% | [4] 0.9% | [5] 1.3% | [6] 2.55%

COc1ccc(/C=C/C(=O)c2c(-c3ccccc3)nn(C)c(=O)c2N2CCCC2)cc1
inactive: [1] -23.8% | [2] -20.3% | [3] -33.2% | [4] -24.4% | [5] -11.2% | [6] -34.1%

CC(=O)NCCN1CCN(C(C)=O)CC1
inactive: [1] 10.1% | [2] 10.7% | [3] -8.7% | [4] -37% | [5] -13.8% | [6] -15.2%

CC(=O)/C(N=Nc1ccccc1SCCC#N)=C(\C)O
inactive: [1] 12.2% | [2] -2.55% | [3] -8.1% | [4] -28.6% | [5] 9.15% | [6] 1.5%

COC(=O)c1cc(=O)n(C)[nH]1
inactive: [1] -0.55% | [2] 4.7% | [3] 0.75% | [4] -58.2% | [5] 6.65% | [6] -1.05%

CC(=O)c1ccc(N=NN2CCCC2)cc1
inactive: [1] 30.2% | [2] 8.35% | [3] 17.1% | [4] 31.4% | [5] 34.2% | [6] 2.7%

COc1ccc(-c2nnc3n(C)c4ccccc4n3c2=O)cc1
inactive: [1] 3.25% | [2] 8.55% | [3] 16.4% | [4] 26.5% | [5] 23.4% | [6] -23.2%

Cc1cc2c(cc1Cl)SC(NNc1ccc([N+](=O)[O-])cc1)=NS2(=O)=O
inactive: [1] 34.6% | [2] 2.4% | [3] 4.6% | [4] -7.85% | [5] -19.6% | [6] 26.9%

COc1ccc(/C=c2/s/c(=C(\C#N)c3nc4ccccc4[nH]3)n(-c3ccccc3)c2=O)cc1
inactive: [1] 4% | [2] -15.2% | [3] -6.4% | [4] 13.9% | [5] -17.6% | [6] 13.2%

CCOC(=O)c1c[nH]c2ccc3c(nc(C)n3C)c2c1=O
inactive: [1] -7.95% | [2] -1.05% | [3] -5.2% | [4] 11.9% | [5] -21.4% | [6] -47.5%

C[OH2+].[Cl][Cu+].[Cl][Cu+].[NH-]CCC([OH2+])CC[NH-]
inactive: [1] -9.1% | [2] -12.2% | [3] -14.4% | [4] -57.5% | [5] -2.8% | [6] 8.2%

CCNC(=O)NCC
inactive: [1] -16.4% | [2] -19.4% | [3] -32.7% | [4] -29.2% | [5] -2% | [6] -3.4%

O=c1ccocc1OC1OC(CO)C(O)C(O)C1O (stereo not drawn)
inactive: [1] -3.95% | [2] -26.4% | [3] -21.1% | [4] -1.35% | [5] -32.3% | [6] -23.1%

Cc1ccc(S(=O)(=O)NN(C)C(=O)c2ccccc2)cc1
inactive: [1] -5.95% | [2] -0.75% | [3] 3.05% | [4] -25.2% | [5] 22.8% | [6] -9.05%

Cc1cccc(NC(=O)COc2c(C)cc(Cl)cc2Cl)c1
inactive: [1] 23.8% | [2] 15.5% | [3] 38.2% | [4] 0.45% | [5] 38% | [6] 14.8%

COC1CCC2(C)C3CCC4C(=CCC5C(C)(C)C(OC(C)=O)CCC45C)CC3(C)CCC2C1(C)C (stereo not drawn)
inactive: [1] 13.1% | [2] -19.4% | [3] -8.35% | [4] -20.8% | [5] 0.1% | [6] 0.2%

O=C(O)CSC(CC(=O)O)C(=O)O (stereo not drawn)
inactive: [1] 10.3% | [2] -9.4% | [3] 17.7% | [4] 8.85% | [5] 21.6% | [6] 4.25%

CN=C1CC2CCCC1C2 (stereo not drawn)
inactive: [1] -15.7% | [2] 0.85% | [3] -5.8% | [4] -6.1% | [5] -7.95% | [6] -15.4%

NS(=O)(=O)c1ccc(N=C2C=CC(=O)C=C2)cc1
inactive: [1] 13.6% | [2] 4.5% | [3] -0.2% | [4] -36.4% | [5] -4.05% | [6] -3.95%

O=C(O)c1cc(Cl)ccc1[N+](=O)[O-]
inactive: [1] 18.6% | [2] -11% | [3] 5.5% | [4] 7.65% | [5] 2.3% | [6] 11%

COc1cc(C2c3cc4c(c(OC(=O)c5ccccn5)c3CC3COC(=O)C32)OCO4)cc(OC)c1OC (stereo not drawn)
inactive: [1] 8.1% | [2] 10.1% | [3] 11.6% | [4] -9.5% | [5] 13% | [6] 34%

Cc1cc(C)[n+](C)c(/C=C/c2ccc([N+](=O)[O-])cc2)n1
inactive: [1] 14.2% | [2] 6.95% | [3] 15.6% | [4] 27.8% | [5] 22.4% | [6] 23.2%

COc1ccccc1N=Nc1c(O)n(-c2ccccc2C)c(=S)n(-c2ccccc2OC)c1=O
inactive: [1] 38.4% | [2] -9.7% | [3] 19.1% | [4] -12.8% | [5] -3.95% | [6] 3.2%

CC(C)=CCOc1cc(NC(=S)c2ccsc2C)ccc1Cl
inactive: [1] -40.6% | [2] -24.6% | [3] -34.1% | [4] -22.4% | [5] -19.1% | [6] -36.3%

C=C(C)C(CCC)(C(=O)OCC)C(=O)OCC
inactive: [1] 3.05% | [2] -9.15% | [3] 12.6% | [4] -4.3% | [5] -13.2% | [6] -14.1%

O=C(O)c1ccc(Br)cc1C(=O)O
inactive: [1] 7.6% | [2] 3.6% | [3] 1.5% | [4] 4.35% | [5] 4.65% | [6] -1.6%

O=C1c2ccc([N+](=O)[O-])cc2C(=O)N1CCBr
inactive: [1] 27.4% | [2] -13.2% | [3] 16.6% | [4] -10.2% | [5] 31.7% | [6] 13.1%

CCC1=C(C)/C(=C/c2[nH]c(C)cc2C)N=C1C
inactive: [1] 5.5% | [2] 0.95% | [3] 3.65% | [4] -54.6% | [5] 0.25% | [6] 12.2%

CC[Si](CC)(CC)[Si](c1ccccc1)(c1ccccc1)c1ccccc1
inactive: [1] 42.1% | [2] 32% | [3] 17.1% | [4] 8.8% | [5] -17.4% | [6] 48.8%

S=c1c2ccccc2c(=S)n2n1CC=CC2
inactive: [1] 7.6% | [2] 6.95% | [3] 2.3% | [4] 0% | [5] 16.8% | [6] 15.7%

COC(=O)C1CCC(=O)NCCCCC(NC(=O)C(N)CC(=O)O)C(=O)N1 (stereo not drawn) (H-Asp-Lys-Glu-OMe; lactam 2-3; configuration not given here)
inactive: [1] 5.4% | [2] 4% | [3] 11.3% | [4] -1.9% | [5] 15.1% | [6] -27.9%

CN=c1ncc2nc(-c3ccccc3)c(-c3ccccc3)n(C)c-2n1
inactive: [1] -8.2% | [2] -5.9% | [3] -7.45% | [4] -42% | [5] -3.85% | [6] -24.4%

Cc1ccc(NC=O)cc1NC=O
inactive: [1] 37.6% | [2] -1.4% | [3] 9.5% | [4] -27.1% | [5] 4.2% | [6] 15.9%

Clc1cc2ncn(C3CCCO3)c2cc1Cl (stereo not drawn)
inactive: [1] 6.3% | [2] 5.1% | [3] 3% | [4] 5.95% | [5] 49% | [6] 11.8%

OCC(Cl)(Cl)C(Cl)(Cl)CO
inactive: [1] 8.2% | [2] -14.5% | [3] -12.7% | [4] -0.95% | [5] -28.6% | [6] -17.8%
